EphB4 ephrin blk: antagonists of human EphB4-ephrin-B2 interaction; P54760; EphB4 LBD / TNYL-RAW-Alexa532 peptide, fluorescence polarization; inhibition, % at 7 µM; 97,000 tested, 0.15% active; AID 720;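 active means inhibition above the screen-wide mean inhibition plus 3 SD, cut at about 15% in these data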
CYP2C19 inh: blocks human cytochrome P450 2C19; P33261; CYP2C19 Supersomes, luciferin-H EGE luminescence, 30 min; inhibition, % at 5 µM; 96,000 tested, 21% active;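 active means CYP2C19 inhibition above a set limit at 5 µM in the primary screen, cut at about 50% in these data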
CYP2C9 activ: activators of human CYP2C9 | P11712 | recombinant CYP2C9, luciferin-H conversion, luminescence; active compounds read high; factor 1 = untreated enzyme, 0 = blocked | activation factor at 5 µM | 96,000 tested, 1.4% active | AID 1024;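 active means activation factor of 2 or more for CYP2C9 at a 5 µM dose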
Target sequence (P11712 whole entry, looked up): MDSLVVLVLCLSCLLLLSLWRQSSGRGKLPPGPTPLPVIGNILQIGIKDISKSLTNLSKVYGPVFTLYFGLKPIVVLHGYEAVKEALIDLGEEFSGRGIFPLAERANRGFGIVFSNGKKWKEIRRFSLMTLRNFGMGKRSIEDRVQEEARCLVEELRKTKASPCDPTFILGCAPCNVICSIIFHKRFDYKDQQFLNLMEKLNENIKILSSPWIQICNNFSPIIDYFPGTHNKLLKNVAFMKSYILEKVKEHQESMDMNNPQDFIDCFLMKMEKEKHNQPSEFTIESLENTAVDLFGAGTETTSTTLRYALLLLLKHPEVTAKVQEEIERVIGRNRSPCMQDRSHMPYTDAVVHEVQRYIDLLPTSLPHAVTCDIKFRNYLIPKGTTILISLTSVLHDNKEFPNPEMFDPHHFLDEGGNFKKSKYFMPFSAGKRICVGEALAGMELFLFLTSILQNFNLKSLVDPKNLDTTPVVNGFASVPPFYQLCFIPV
CYP2C9 inh: blocks human cytochrome P450 2C9 | CYP2C9 Supersomes, luciferin-H conversion, luminescence | 96,000 tested, 20% active | inhibition, % at 5 µM | P11712;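 active means blocking of liver enzyme CYP2C9 beyond about 50% at 5 µM, limit read from the data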
CYP2C19 activ: activators of human cytochrome P450 2C19; P33261; recombinant CYP2C19, luciferin-H EGE luminescence; active compounds read high; 0 = fully inhibited enzyme, 1 = untreated enzyme; activation factor at 5 µM; 96,000 tested, under 10 active;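 active means activation factor of at least 2 at 5 µM in the primary screen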
Large screens that a line does not name were inactive. Hits are enriched below; roughly 27% of the tested compounds scored in any of these assays.

CS(=O)(=O)c1ccc2nc(N)sc2c1	none
Cn1c(SCc2ccccn2)nnc1-c1cnccn1	none (no result: EphB4 ephrin blk)
CC(=O)Nc1cccc(Oc2cnc3ccccc3n2)c1	none
CCC(=O)Nc1cccc(Br)c1	none
On1onc2c3cc(-c4ccccc4)nc3ccc21	CYP2C9 inh 65
CC1(C)CC(=O)C2=C(C1)OC(N)=C(C#N)C2C#Cc1ccccc1 (stereo not given)	CYP2C9 inh 69.3
C=CCN1CN(S(=O)(=O)c2cccs2)c2nc3ccccc3nc21	CYP2C19 inh 62.9
c1ccc(CCSc2nccn2-c2ccccc2)cc1	CYP2C19 inh 61, CYP2C9 inh 54
CC(CC1C(C#N)=C(N)OC2=C1C(=O)CCC2)c1ccccc1 (stereo not given)	CYP2C19 inh 92.6, CYP2C9 inh 87.8
Cc1ccc(C)c(-c2nc3ccc(N)cc3[nH]2)c1	none
Cc1ccc2[nH]c3c(N4CCN(Cc5ccc6c(c5)OCO6)CC4)ncnc3c2c1	CYP2C19 inh 50, CYP2C9 inh 88
COc1ccccc1CNC(=O)CCCOc1cc(=O)n(C)c2ccccc12	none
CC1CCCCC1NC(=O)C1CCN(S(=O)(=O)N2CCCCCC2)CC1 (stereo not given)	none
COCCn1nnnc1C(C(C)C)N(Cc1cccnc1)Cc1ccccc1Cl (stereo not given)	CYP2C19 inh 95
Cc1ccc(S(=O)(=O)N2CCN(C(=O)c3ccccc3)C2C(C)C)cc1 (stereo not given)	none
COc1ccc(-c2nc(C#N)c(N3CCCCCC3)o2)cc1	CYP2C9 inh 50
CCn1c(=O)n(CC(=O)Nc2cc(OC)c(OC)c(OC)c2)c(=O)c2ccccc21	none
COc1ccc(Cl)cc1NC(=O)C12CCC(C)(C(=O)O1)C2(C)C (stereo not given)	CYP2C19 inh 83.1
COC(=O)c1cc(CC(=O)c2ccc(O)cc2O)c(C)o1	CYP2C19 inh 93.6, CYP2C9 inh 53.6
CCn1c(SCC(=O)NC2CCCc3ccccc32)nnc1-c1cccs1 (stereo not given)	none
O=C(CSc1nnc(-c2cccs2)n1Cc1ccccc1)NCc1ccc2c(c1)OCO2	CYP2C19 inh 53, CYP2C9 inh 79
CC1C(=O)CC(c2ccccc2)N(C)C1c1ccccc1 (stereo not given)	CYP2C19 inh 100, CYP2C9 inh 90 (no result: EphB4 ephrin blk)
O=C(CCCn1c(=O)c2sccc2n(Cc2cc(=O)n3ccccc3n2)c1=O)NCc1ccco1	CYP2C9 inh 66 (no result: EphB4 ephrin blk)
C=CCSC1=N/C(=C\c2ccsc2)C(=O)S1	none
Cc1cc(/N=C/C=C2\N(C)c3ccccc3C2(C)C)n(CCC#N)n1	CYP2C19 inh 55
C=C(C)COc1ccc(-c2[nH]ncc2-c2ccccc2)c(O)c1	CYP2C9 inh 83
Cc1ccc(SCc2[nH]nc3c2C(C(C)C)C(C#N)=C(N)O3)cc1 (stereo not given)	CYP2C9 inh 52.5
Cc1ccc(C)c(NC(=O)CN(C)S(=O)(=O)c2ccccc2)c1	none
CCN1CCN(C(=O)Cn2c(=O)sc3ccccc32)CC1	none (no result: EphB4 ephrin blk)
CCCCNC(=O)CC1C(=O)N(Cc2ccccc2)C(C)c2nc3ccccc3n21 (stereo not given)	CYP2C19 inh 71.4
O=C(COC(=O)c1ccccc1S(=O)(=O)N1CCCCC1)NCC(F)(F)F	CYP2C9 inh 70
CCc1nnc(NC(=O)CSc2nnc3scc(-c4ccc(C)cc4)n23)s1	none (no result: CYP2C19 inh, CYP2C9 activ, CYP2C9 inh, CYP2C19 activ)
COCCNC(=O)c1noc2c1CCc1cc(OC)ccc1-2	CYP2C9 inh 59 (no result: EphB4 ephrin blk)
CCN(c1ccccc1)S(=O)(=O)c1ccc(OCC(=O)Nc2cc(C)on2)cc1	CYP2C9 inh 67
CCN(Cc1ccccc1)Cc1cc(OC)cc(OC)c1	CYP2C19 inh 94.9
CCOc1cc(C2c3c(n[nH]c3C)C(=O)N2c2ccc(Br)cc2)ccc1O (stereo not given)	CYP2C19 inh 81, CYP2C9 inh 71
COc1ccc(S(=O)(=O)N(Cc2nc3ccccc3c(=O)[nH]2)C2CCCC2)cc1	CYP2C19 inh 85, CYP2C9 inh 94
CCOc1ccc(CCNC(=O)c2cccnc2N2CCCC2)cc1OCC	none (no result: CYP2C19 inh, CYP2C9 activ, CYP2C9 inh, CYP2C19 activ)
CCN(CC)C(=O)CSc1nc2ccccc2c(=O)n1OC	none
Cc1cc(C)c(S(=O)(=O)NCc2cn3c(C)csc3n2)cc1C	EphB4 ephrin blk 19
CCOC(=O)c1cnn2c(C(F)(F)F)cc(-c3cn(C)nc3C)nc12	CYP2C19 inh 57, CYP2C9 inh 85
N=c1n(CCO)c2ccccc2n1CCOc1ccccc1	none
Cc1ccccc1-n1c(Cn2c(=O)sc3ccccc32)nnc1SCC(N)=O	none (no result: EphB4 ephrin blk)
O=C(NCCCN1CCOCC1)C(Sc1ccccc1)c1ccccc1 (stereo not given)	none
O=C(CSc1nnnn1-c1ccccc1)N1CCc2ccccc21	none
CC(O)c1nc2ccccc2n1C/C=C/c1ccccc1 (stereo not given)	CYP2C19 inh 98, CYP2C9 inh 55
CCOC(=O)c1cnc2c(-c3ccccc3)cnn2c1N	CYP2C19 inh 63, CYP2C9 inh 57
Cc1ccccc1NC(=O)c1sc2nc3c(c(-c4ccco4)c2c1N)CCC3	none
O=S(=O)(Nc1ncnc2c1oc1ccccc12)c1ccc(Cl)s1	CYP2C19 inh 61, CYP2C9 inh 92 (no result: EphB4 ephrin blk)
C/C(=N\O)C(C)/[N+]([O-])=C/c1nc(C)c(C)n1O (stereo not given)	none (no result: CYP2C19 inh, CYP2C9 activ, CYP2C9 inh, CYP2C19 activ)
Cc1cc(C)c(C#N)c(SCC(=O)c2cc(C)n(CCc3ccccc3)c2C)n1	CYP2C19 inh 82, CYP2C9 inh 85
Cc1cccc(C)c1OCc1nnc(SCC(=O)Nc2nccs2)n1-c1ccccc1	none
O=C(O)CNc1nc(-c2ccccc2)nc2ccccc12	none
Cc1cc(C)n(CC(O)Cn2c(C)c(C)c3ccccc32)n1 (stereo not given)	CYP2C9 inh 71.2
CCOC(=O)Cn1nc(CC)c2ccccc2c1=O	none
CCOC(=O)C1=C(CSCc2ccccc2)NC(=O)NC1c1cc(C)ccc1C (stereo not given)	none
CN(CCOc1ccccc1)c1ccc(S(=O)(=O)N2CCCCC2)cn1	none
c1ccc(Cc2nnc3sc(-c4ccc5c(c4)OCO5)nn23)cc1	none (no result: CYP2C19 inh, CYP2C9 activ, CYP2C9 inh, CYP2C19 activ)
Cc1ccc(N2CC(C(=O)N3CCCc4ccccc43)CC2=O)cc1 (stereo not given)	CYP2C19 inh 68, CYP2C9 inh 96
CC(=O)c1cc(OC(=O)c2ccncc2)ccc1OC(=O)c1ccncc1	CYP2C19 inh 89.6, CYP2C9 inh 65.0
Fc1cccc(C2NC(=S)NC3=C2N2CCC3CC2)c1 (stereo not given)	none
CCN(C(=O)COc1cc(=O)n(C)c2ccccc12)c1cccc(Cl)c1	CYP2C19 inh 69.1
CN(C(=O)CSc1nc2c(c(=O)[nH]1)CCCC2)C1CCCCC1	CYP2C9 inh 69.3
O=C(NCCCN1CCCC1)C1CCC(=O)N1C1CCCCC1 (stereo not given)	none
CCOc1cc(CN2CCCCC2)ccc1OC	none
Cc1ccc(SCc2cn3c(C)csc3n2)cc1	CYP2C19 inh 90, CYP2C9 activ 2.9
